A selection: hits, their analogues and other compounds. The true share with any hit is near 5.7%.
ClpP mod = qHTS Assay for Activators of ClpP; purified B. subtilis ClpP, FRET peptide cleavage, 20 min; Potency, µM (highest dose often 57.5 µM); actives 1.9% (n = 340,000); active means well fitted falling curve with a large enough effect; inconclusive means small, poorly fitted or top-dose-only effect; inactive means no such curve, though single readings can be large or run the other way; further: the source files actives as falling curves though it sought activators and does not explain the sign; nearly all actives have a fitted effect of over 65% in size
Target sequence (P80244 whole entry, looked up): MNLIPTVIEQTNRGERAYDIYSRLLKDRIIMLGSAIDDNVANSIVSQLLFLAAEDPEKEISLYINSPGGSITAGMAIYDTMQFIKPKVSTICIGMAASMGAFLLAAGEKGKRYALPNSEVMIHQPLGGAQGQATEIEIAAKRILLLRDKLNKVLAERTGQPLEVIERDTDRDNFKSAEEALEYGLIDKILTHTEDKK
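Purified B. subtilis ClpP, 10 microg/mL final in Tris/HCl pH8 with KCl, BSA, glycerol and Tween-20, cleaved an Abz/nitrotyrosine-quenched decapeptide. Fluorescence (ex 320, em 430) was read at 0 and 20 min at room temperature. Delta was normalized to 5.8 microM ADEP and DMSO/no-enzyme controls.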
DRD3 agonist = qHTS of D3 Dopamine Receptor Agonist: qHTS; D(3) dopamine receptor (Homo sapiens), P35462; max activation, %; D3R DiscoveRx beta-arrestin cells, luminescence, 90 min; actives 0.58% (n = 410,000); in the data active means max activation above about 30%
Target sequence (P35462 whole entry, looked up): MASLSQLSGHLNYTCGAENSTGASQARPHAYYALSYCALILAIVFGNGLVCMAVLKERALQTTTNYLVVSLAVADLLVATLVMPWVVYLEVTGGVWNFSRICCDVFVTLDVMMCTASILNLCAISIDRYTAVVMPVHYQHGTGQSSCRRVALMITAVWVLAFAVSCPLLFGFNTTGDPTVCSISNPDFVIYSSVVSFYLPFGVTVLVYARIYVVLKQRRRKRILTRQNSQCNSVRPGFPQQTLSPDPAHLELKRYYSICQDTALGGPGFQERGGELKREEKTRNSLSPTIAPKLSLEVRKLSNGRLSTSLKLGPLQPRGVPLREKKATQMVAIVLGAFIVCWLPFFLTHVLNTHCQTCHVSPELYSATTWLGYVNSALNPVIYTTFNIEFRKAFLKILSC
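Agonist-mode cell screen: cells plated at 1500/well and incubated overnight at 37 °C, then exposed to library compounds for 90 min at 37 °C. Detection reagent was added for 30–60 min at room temperature, and luminescence was read.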
GLP-1R agonist = qHTS of GLP-1 Receptor Agonists; Potency, µM (highest dose often 45.6 µM), actives largely listed as activators; HEK293 GLP-1R CRE-luciferase, luminescence, 4-6 h; cells express a hypersensitive GLP-1R form; Glucagon-like peptide 1 receptor (Homo sapiens), P43220; actives 0.007% (n = 380,000)
GLP1R inv ag = qHTS of GLP-1 Receptor Inverse Agonists (Inhibition Mode) | Glucagon-like peptide 1 receptor (Homo sapiens), P43220 | Potency, µM (series often up to 38.3 µM), actives largely listed as inhibitors | HEK293 GLP-1R CRE-luciferase, luminescence, 24 h; GLP-1R form is constitutively active | AID 624417, 2012 | actives 1.6% (n = 410,000); further: nearly all actives have a fitted effect of over 55% in size
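Cells are plated, allowed 12 hours at 37 deg C, then treated with compounds for 24 hr before luciferase detection reagent is added and luminescence is read after 12 min at room temperature. The HEK293 line carries constitutively active GLP-1R with a cAMP-responsive reporter.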
HEK293 tox = qHTS of GLP-1 Receptor Inverse Agonists: Cytotox Screen; actives 0.13% (n = 410,000); HEK293 cAMP-luciferase reporter cells, luminescence, 24 h; AID 624418, 2012; Potency, µM (titrated, usually from 38.3 µM), actives largely listed as inhibitors;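 further: loss of luciferase light is scored as toxicity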
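A 23 nL compound transfer followed 12 hours of cell culture at 37 deg C; exposure then lasted 24 hr. Luciferase assay detection reagent was dispensed and plates read for luminescence after a 12 min room-temperature wait.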
DRD3 antagonist = qHTS of D3 Dopamine Receptor Antagonist: qHTS. D(3) dopamine receptor (Homo sapiens), P35462. max response, negative = inhibition, %. D3R cells, DiscoveRx beta-arrestin luminescence, antagonist mode; stronger effect = lower value. actives 2.5% (n = 360,000); in the data active means max response below about -50%; inconclusive means no clear call, values can overlap the other calls
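Cells plated overnight at 1500 cells/well, then exposed to library compounds with dopamine controls for 90 minutes at 37 degrees C. DiscoveRx reagent added for 30–60 minutes at room temperature; luminescence read, quantitative HTS format.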
Each line names hits and unclear results; the compound was inactive in the other large screens. Unless noted, the call rests on the fitted dose curve; in most records, active means well fitted curve in the direction sought with a large enough effect; inconclusive means small, poorly fitted or top-dose-only effect, or another doubt; inactive means no such curve, though single readings can be large; an effect the other way counts as inactive or inconclusive.

O=C(CSc1nc(=O)n(CCN2CCOCC2)c2c1CCC2)Nc1ccc(Cl)c(Cl)c1	none (no result: GLP-1R agonist, DRD3 antagonist)
COc1ccc(NC(=O)c2oc3ccccc3c2NC(=O)Cc2cccs2)cc1	none (no result: DRD3 antagonist)
COc1ccc2oc(C(=O)OCC(=O)N(C)CC(=O)Nc3ccc(C)cc3)c(C)c2c1	none (no result: ClpP mod)
COC(=O)c1ccc(CN2CCCCC2)cc1	DRD3 antagonist -55.7
Nc1nonc1/C(=N/O)N1CCN(CCO)CC1	DRD3 antagonist -63.6
CCCn1nc(C(=O)Nc2cccc(S(=O)(=O)N3CCOCC3)c2)c2ccccc2c1=O	none
CC(=O)Oc1ccc2oc(C)c(C(=O)N3CCOCC3)c2c1	none
Cc1ccc(-c2nonc2NC(=O)c2ccc(F)cc2)cc1C	none (no result: GLP-1R agonist, DRD3 antagonist)
COc1ccc(CC(=O)Nc2ccccc2C(C)=O)cc1S(=O)(=O)N1CCOCC1	ClpP mod 35µM
Cc1cccc(C)c1-n1nnnc1C(c1ccnc2ccccc12)N1CCN(CCN(C)C)CC1 (stereo not drawn)	none
O=C(NCCN1C(=O)S/C(=C\c2ccc(Cl)c(Cl)c2)C1=O)c1cnccn1	none
CCOc1ccc(NC(=O)CN2C(=O)COc3ccc(S(=O)(=O)NC4CCCC4)cc32)cc1	none (no result: GLP-1R agonist, DRD3 antagonist)
NC(=O)CC(NC(=O)Cc1cccc2ccccc12)c1ccc(N2CCCCCC2)c([N+](=O)[O-])c1 (stereo not drawn)	DRD3 antagonist -68.1
CCn1c(=O)n(CC)c2cc(N3CCCC3)c(NC(=O)c3cc(Br)ccc3OC)cc21	none
CCOc1ccc(CCNC(=O)C2CCN(C(=O)c3cc4sccc4n3CC)CC2)cc1OCC	none (no result: GLP-1R agonist, DRD3 antagonist)
COc1ccc(CCNc2ncnc3c2cnn3-c2cccc(Cl)c2)cc1	ClpP mod inconclusive (no result: GLP-1R agonist, DRD3 antagonist)
COc1ccc(-c2noc3c2-c2nc(-c4ccccc4C)sc2CC3)cc1	ClpP mod 25µM, GLP1R inv ag inconclusive
Cc1cc(N2CCN(c3ccccn3)CC2)n2cc(-c3ccccc3)nc2n1	ClpP mod 28µM
CCOC(=O)c1c(C)oc2nc(C)nc(NCCCN3CCN(c4ccc(F)cc4)CC3)c12	none (no result: GLP-1R agonist, DRD3 antagonist)
CC1CCCN(C(=O)Cc2cn(Cc3cccc(Cl)c3)c3ccccc23)C1 (stereo not drawn)	GLP1R inv ag inconclusive
COc1ccccc1NC(=O)Nc1nc(C(N)CCc2ccccc2)cs1 (stereo not drawn)	GLP1R inv ag inconclusive, DRD3 antagonist -96
CCOC(=O)N1CCN(C(=O)c2cccn3c(=O)c4cc(Br)ccc4nc23)CC1	none
O/C(=C\c1nc2ccccc2nc1/C=C(\O)c1ccccc1)c1ccccc1	GLP1R inv ag inconclusive, DRD3 antagonist -67
CC(=O)c1cccc(Nc2nc(-c3ccccc3)cs2)c1	GLP1R inv ag inconclusive
CCOc1ccc(CNc2ccc3c(c2)ncn3C)cc1	ClpP mod 32µM
COc1ccc(Oc2c(C(F)(F)F)oc3c(CN4CCCC(C)C4)c(O)ccc3c2=O)cc1 (stereo not drawn)	none (no result: GLP-1R agonist, DRD3 antagonist)
CCOC(=O)c1ccc(Nc2nc(-c3cccnc3)nc3ccccc23)cc1	ClpP mod 28µM, GLP1R inv ag 8.9µM
COc1cc(NC(=S)NCCC(c2ccccc2)c2ccccc2)c(OC)cc1Cl	GLP1R inv ag inconclusive
Cc1cccc2cc(CN(CCCO)C(=O)Nc3cccc(Cl)c3)c(=O)[nH]c12	GLP1R inv ag 11µM
Cc1cccc(CNC(=O)c2ccc3oc(=O)n(Cc4ccccc4)c3c2)c1	GLP1R inv ag inconclusive (no result: GLP-1R agonist, DRD3 antagonist)
Brc1ccccc1OCCCCN1CCCCC1	DRD3 antagonist -97
O=C(CCc1nc(-c2ccccc2Cl)no1)NCc1ccco1	none
CCOc1ccc(-n2c(N)c(C(=O)NCc3ccco3)c3nc4ccccc4nc32)cc1	ClpP mod inconclusive, GLP1R inv ag inconclusive, DRD3 antagonist -79.4
O=C(O)CCn1c(=O)[nH]c2ccccc2c1=O	ClpP mod inconclusive
COc1ccc(CN(C)CC(O)COc2ccc(-c3ccccc3)cc2)cc1OC (stereo not drawn)	GLP-1R agonist inconclusive, GLP1R inv ag inconclusive, HEK293 tox inconclusive, DRD3 antagonist inconclusive (no result: ClpP mod)
Cc1cc(=O)oc2c3c4c(cc12)OCCN4CCC3	ClpP mod 22.4µM
Nc1c(C(=O)NCc2ccc(F)cc2)c2nc3ccccc3nc2n1CCCN1CCOCC1	ClpP mod 35µM, GLP1R inv ag inconclusive
N#Cc1ccccc1OCc1cn(CC(=O)c2ccc(O)cc2)nn1	DRD3 antagonist -73
Cc1ccc(OCC(=O)Nc2ccc(NC(=O)c3ccco3)cc2)c(C)c1	GLP1R inv ag inconclusive, HEK293 tox inconclusive
Cc1ccc(SC[C@H](C)CN2CC[C@H](O)CCC2=O)cc1	none (no result: DRD3 agonist, GLP-1R agonist, GLP1R inv ag, HEK293 tox, DRD3 antagonist)
CCCCCC(=O)N1C[C@H](O)[C@@H](n2cc(-c3ccc(F)cc3)nn2)C[C@@H]1c1ccc(Cl)cc1	GLP1R inv ag 10µM, HEK293 tox inconclusive, DRD3 antagonist inconclusive
Cc1ccccc1CC1CCN(CCCNC(=O)Nc2ccccc2)CC1	GLP1R inv ag 10µM, DRD3 antagonist -83
C=CCC[C@@H](CCCCC)OC(=O)/C=C/[C@H](O)[C@@H](O)C[C@H](O)CC=C	GLP1R inv ag inconclusive
O=c1c2ccccc2ncn1-c1ccc([N+](=O)[O-])cc1[N+](=O)[O-]	GLP1R inv ag 5.62µM (no result: ClpP mod)
CC(=O)c1ccc(S(=O)(=O)N2CCCC(N(C)CCc3ccccc3)C2)cc1 (stereo not drawn)	GLP1R inv ag inconclusive (no result: ClpP mod)
CCOC(=O)c1oc2ccc(Br)cc2c1NC(=O)CN1CCN(C)CC1	GLP-1R agonist 10µM, GLP1R inv ag 8.9µM
CC1=C(C(=O)OC2CCCCC2)C(c2ccccc2)NC(=O)N1 (stereo not drawn)	ClpP mod 2.8µM, GLP1R inv ag inconclusive, HEK293 tox inconclusive
